This passage reports inhibition results from PubChem BioAssay AID2058 (Sanford-Burnham Center for Chemical Genomics, 2009).

Screen size: about 290,000 compounds; about 150 (0.052%) were called active. Only a selection was taken, and actives are over-represented in it overall. Measured potencies and affinities stand elsewhere. Unmarked numbers belong to inactive results.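 Rule for the calls: active = inhibition of at least 50% with at least 30 cells and total cytoplasm GFP at most 10,000,000; inconclusive = under 30 cells or total GFP of 10,000,000 plus; inactive = the rest.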

This test deals with G-protein coupled receptor 35 (Homo sapiens) (UniProt Q9HC97). The test is described as follows: inhibition of zaprinast-stimulated GPR35 beta-arrestin translocation – imaging, U2OS, beta-arrestin-GFP, zaprinast agonist, primary screen (AID 2058). As to conditions: zaprinast antagonism, at 10 µM, active compounds read high.
G-protein coupled receptor 35 (Homo sapiens), sequence (Q9HC97 whole entry, looked up): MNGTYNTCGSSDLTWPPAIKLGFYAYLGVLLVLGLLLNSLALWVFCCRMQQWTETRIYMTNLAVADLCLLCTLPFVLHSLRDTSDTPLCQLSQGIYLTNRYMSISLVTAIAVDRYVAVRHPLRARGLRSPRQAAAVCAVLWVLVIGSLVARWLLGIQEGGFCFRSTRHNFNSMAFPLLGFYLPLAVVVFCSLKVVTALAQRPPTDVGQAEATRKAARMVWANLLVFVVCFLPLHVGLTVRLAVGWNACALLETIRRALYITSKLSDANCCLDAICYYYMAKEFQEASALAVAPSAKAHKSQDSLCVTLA
`O=C(NCc1nnc(SCc2ccc(F)cc2)n1-c1ccccc1)C12CC3CC(CC(C3)C1)C2`: the inhibition was -5.2%.

As for `Cn1cc(/C=C/c2cc[n+](C)cc2)c2cc(F)ccc21`, the inhibition is 29.2%.

Regarding `Cc1ccc(NC(=O)C2C(c3ccccc3)C=CC(c3ccccc3)C2C(=O)O)cc1` (stereo not given), the inhibition is -4.3%.

Turning to `COc1ccc(/C=C2\SC(=S)N(CCC(=O)Nc3cccc(C(=O)O)c3)C2=O)cc1`, the inhibition is 2.8%.

Regarding `C[n+]1ccc(/C=C/c2c[nH]c3ccc(F)cc23)cc1`, the inhibition was -4.5%.

As to `Cc1ccccc1N1CCN(C2CCCN(C(=O)c3ccc(Cl)s3)C2)CC1` (stereo not given), the inhibition was 0.1%.

As for `N#Cc1c(C(F)(F)F)cc(=O)[nH]c1SCC(=O)O`, the inhibition is -12%.

Turning to `CC(=O)Nc1sc(N/N=C\c2ccc(O)cc2)nc1-c1cccs1`, the inhibition is -8.9%.

In the case of `Cc1c(C(=O)Nc2ccc(Cc3ccncc3)cc2)cccc1[N+](=O)[O-]`, the inhibition is -1.8%.

Regarding `CCCn1c(=O)[nH]c(=O)c2c1nc(-c1ccc(C(F)(F)F)cc1)n2CCOC`, the inhibition is 2.1%.

Regarding `O=C(Nc1ccc(S(=O)(=O)Nc2ccccc2)cc1)c1ccc(CN2CCOCC2)cc1`, the inhibition was -0.3%.

Consider `CN1CC=C2C(C#N)=C(N)C(C#N)(C#N)C(Cc3ccccc3)C2C1` (stereo not given), for which the inhibition is 53.4% (active).

Take `COc1ccc(/C=C2\CC/C(=C\c3ccc(OC)c(OC)c3)C2=O)cc1OC`: the inhibition was -1.3%.

For the compound `Cc1ccc(C(OCC(O)CNC(CO)C(O)c2ccc([N+](=O)[O-])cc2)c2ccccc2)cc1` (stereo not given), the inhibition was 2%.

For the compound `COc1ccc(C(=O)/C=C/C(=O)N(CC(=O)NC2CCCCC2)Cc2ccccc2)c(O)c1`, the inhibition is -0.1%.

In the case of `CCN(CC)C(=O)c1ccc(-c2nnc(Nc3ccc(C(=O)NC)cc3)c3ccccc23)cc1`, the inhibition is 5%.

For `FC(F)(F)c1ccccc1N/N=C/c1cccnc1`, the inhibition was -3.9%.

Take `O=C1C=CC(=O)N1Cc1ccccc1`: the inhibition is 4.8%.

Regarding `CSc1ccc(C2c3[nH]c4ccccc4c3CCN2C(=O)c2ccnn2C)cc1` (stereo not given), the inhibition is -11.7%.

On to `CC(C)(C)c1ccc2c(c1)C(=O)c1ccccc1C2=O`, for which the inhibition is -1.9%.

On to `Cc1ccc2nc(/C(C#N)=C/c3ccccc3C(=O)O)[nH]c2c1`, for which the inhibition is -7.1%.

Regarding `CCOCCCNC(=O)C(c1ccc(Cl)cc1)N1CCN(c2ccccc2)CC1` (stereo not given), the inhibition is 5.9%.

Consider `O=C(/C=C\c1ccco1)c1ccc(NC(=O)c2ccco2)cc1`, for which the inhibition is 15.5%.

In the case of `CCN(CC(=O)NC1CCS(=O)(=O)C1)c1nc(-c2ccccc2)nc2ccccc12` (stereo not given), the inhibition is 1.8%.

As to `CC1(C)CCCC2=C1CC1C(=O)N(O)C(=O)C1C2` (stereo not given), the inhibition was 2.3%.

In the case of `COc1cc(/C=C2/SC(=S)N(Cc3ccccc3)C2=O)cc(Cl)c1O`, the inhibition was 74.4% (active).

For `Cc1[nH]c2ccccc2c1/C=C/c1nc2ccccc2c(=O)[nH]1`, the inhibition is -11.7%.

Consider `CC(C)(C)CC(C)(C)NC(=S)Nc1ccc(S(=O)(=O)N2CCOCC2)cc1`, for which the inhibition is -2.7%.

In the case of `CC(C)c1ccc(/C=C2\NC(=S)N(Cc3cccnc3)C2=O)cc1`, the inhibition is -2.8%.

Turning to `CCOC(=O)N1CC=C2C(C#N)=C(N)C(C#N)(C#N)[C@H](c3ccc(OCC)c(OCC)c3)[C@H]2C1`, the inhibition was -0.6%.

On to `COc1ccc(NC(=O)/C(Cl)=C(/Cl)S(=O)Cc2ccccc2)cn1` (stereo not given), for which the inhibition was 9.5%.

For the compound `Cn1cc(CN2CCC(n3nccc3NC(=O)c3ccccc3Cl)CC2)cn1`, the inhibition was -15.2%.

Consider `CC(C)CCn1c(CN2CCOCC2)nc2c1c(=O)n(C)c(=O)n2C`, for which the inhibition is -9.6%.

As to `O=C(CNC(=O)N1CC(=O)Nc2ccccc21)Nc1ccc(F)c(Cl)c1`, the inhibition is -6.4%.

`Cc1ccc(C2=NN(S(C)(=O)=O)C(c3ccc4c(c3)OCO4)C2)cc1` (stereo not given): the inhibition was 6.3%.

Take `Cc1ccc(F)cc1NC(=O)CSc1nc(Nc2ccccc2)nc(N2CCOCC2)n1`: the inhibition was 17.7%.

For the compound `COc1ccc(Cc2nnc(SCC(=O)NC3CCCCC3)n2C)cc1`, the inhibition was 9.8%.

Regarding `CCOC(=O)c1c(-c2ccc(C)cc2)csc1NC(=O)/C(C#N)=C/c1ccc(O)c(OC)c1`, the inhibition was 2.7%.

In the case of `Cc1ccc(Cn2ncc(Cl)c(Cl)c2=O)cc1`, the inhibition was 33.1%.

As to `CCN(CC)S(=O)(=O)c1ccc(Cl)c(NC(=O)c2cc(Cl)ccc2Cl)c1`, the inhibition was 7.1%.

For the compound `COc1cc(C#N)ccc1OCC(=O)N1CCc2ccccc2C1`, the inhibition was 10.3%.

`Cc1ccc(S(=O)(=O)N/N=C/c2cccc(OC3CSC3)c2)cc1`: the inhibition is 9.4%.

`COc1cccc(Cn2cccc(NC(=O)NCc3ccccc3)c2=O)c1`: the inhibition is -1%.

In the case of `CCOC(=O)c1c(-c2ccccc2)csc1NC(=O)/C(C#N)=C/c1ccc(OC)c(OC)c1`, the inhibition is -10.8%.

On to `CCC(=O)Nc1nnc(SCC(=O)NCCc2ccc(OC)c(OC)c2)s1`, for which the inhibition is -2.7%.

For the compound `Cn1c(=O)n(CC(=O)N2CCOCC2)c2ccccc21`, the inhibition was -9.9%.

For the compound `CCOC(=O)CC1C(=O)NCCN1C1CCCC1` (stereo not given), the inhibition is 9.7%.

For `COc1ccc(OC)c2[nH]c(C(=O)N3CCC(C(=O)O)CC3)cc12`, the inhibition was -3.2%.

In the case of `CCOC(=O)N1CC=C2C(C#N)=C(N)C(C#N)(C#N)[C@H](c3ccccc3OCC)[C@H]2C1`, the inhibition is 2.1%.

With `COC(=O)c1cc(OC)c(OC)cc1N1C(=O)CCCC1=O`, the inhibition is 8.7%.

In the case of `Cc1cc(-c2nn(-c3ccccc3F)cc2CN(C)CC(O)CO)c(C)s1` (stereo not given), the inhibition was 103% (active).

Consider `Cc1ccc(Cn2ncc3c(N4CCN(C)CC4)ncnc32)cc1`, for which the inhibition is -0.4%.

Turning to `O=C(/C=C/c1ccncc1)c1cc(Cl)ccc1O`, the inhibition was 96.6% (active).

With `CC(C)c1ccc(C2C3CSCC=C3C(C#N)=C(N)C2(C#N)C#N)cc1` (stereo not given), the inhibition was -18.5%.

In the case of `COc1ccc2nc3oc(C(=O)N4CCN(c5cccc(C(F)(F)F)c5)CC4)cc3cc2c1`, the inhibition was 8.6%.

As to `N#C/C(=C/c1ccc(N2CCCCCC2)o1)c1ccc(Cl)cc1`, the inhibition is 87.6% (active).

Turning to `COc1cc(/C=N/O)ccc1OCc1ccccc1Cl`, the inhibition is -5.4%.

As for `O=C(CCCN1C(=O)/C(=C\c2ccccc2)SC1=S)Nc1ccc(O)cc1`, the inhibition was 23.5%.

For the compound `COC(=O)c1ccc2c(c1)C(C)(C)C(/C=C/c1ccccc1O)=[N+]2C`, the inhibition was 18.9%.

For the compound `Oc1ccc(Nc2nc(-c3ccccc3F)nc3ccccc23)cc1`, the inhibition was -5.3%.

`CC[n+]1ccccc1/C=C/c1ccc(N(C)C)cc1`: the inhibition is -10.4%.

In the case of `Cc1ccc2nc(/C(C#N)=C/c3ccc(O)c(O)c3)[nH]c2c1`, the inhibition was -1.2%.

`O=c1[nH]cnc2sc3c(c12)CN(Cc1ccccc1)CC3`: the inhibition is -2.4%.

`COc1ccc(N2CCN(C(=O)C(=O)c3cn(CC(=O)N4CCCCCC4)c4ccccc34)CC2)cc1`: the inhibition was 2.6%.

Take `O=C1CC(c2ccccc2)N1c1ccccc1` (stereo not given): the inhibition was 8.1%.

As to `C=CCCCCCCCCc1nc(=S)[nH][nH]1`, the inhibition is -18.8%.

Take `Nc1c(S(=O)(=O)c2cccs2)c2nc3ccccc3nc2n1CC1CCCO1` (stereo not given): the inhibition was 4.2%.

With `N#C/C(=C/c1ccc(N2CCCCC2)cc1)c1cccc(F)c1`, the inhibition was 11.7%.

For `O=C(Cn1cccc1C(=O)c1ccccc1)NCCCc1ccccc1`, the inhibition was 3.3%.

As for `CCCCOC(=O)c1ccc(NC(=O)c2cc(Cl)c(Cl)cc2C(=O)O)cc1`, the inhibition is -5.9%.

Take `N#C/C(=C/c1ccc(N2CCOCC2)o1)c1ccc(Br)cc1`: the inhibition is 37.8%.

In the case of `O=C(O)c1ccc(COc2ccccc2[N+](=O)[O-])o1`, the inhibition was 9.8%.

Turning to `Cc1cccc(NC(=O)C2CCN(S(=O)(=O)c3cccc4nonc34)CC2)c1`, the inhibition is -1.2%.

`Fc1cccc(Cl)c1CSc1ccc(-c2cccnc2)nn1`: the inhibition is 5.4%.

`COC(=O)c1sc(N2C(=O)C(O)=C(C(=O)c3ccc(C)o3)C2c2ccc([N+](=O)[O-])cc2)nc1C` (stereo not given): the inhibition is -3.4%.
